Compound activity (PubChem)
Only a selection was taken, and hits are over-represented in it overall.
LmPK inh: qHTS Assay for Inhibitors of Leishmania Mexicana Pyruvate Kinase (LmPK); Q27686; purified LmPK, Kinase-Glo ATP luminescence, 1 h; Potency, µM (highest dose often 57.5 µM), hits mostly inhibitors; 0.37% of 290,000 active; AID 1721, 2009
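Purified LmPK (0.1 nM) with 0.5 mM PEP and 0.1 mM ADP in imidazole buffer pH 7.2 with MgCl2/KCl, 1 h at room temperature. ATP formed was read by luciferase luminescence and normalized to no-enzyme and uninhibited controls.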
TbPYK inhibitor: qHTS of Trypanosoma Brucei Inhibitors; pyruvate kinase (Trypanosoma brucei), Q57TT1; TbPYK enzyme, Kinase-Glo Plus ATP luminescence, 45 min; Potency, µM (titrated, usually from 76.8 µM), most hits filed as inhibitors; 0.12% of 410,000 active; AID 624173, 2012; note: nearly all actives have a fitted effect of over 50% in size
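Luminescence from Kinase-Glo Plus, added after a 45-minute room-temperature reaction, served as the end-point read-out. The enzyme and substrate were preincubated with compound before ADP (130 uM final) initiated turnover. Concentration-effect curves came from normalized qHTS data.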
Shiga inhibitor: A qHTS for Small Molecule Inhibitors of Shiga Toxin; Vero cells, Shiga toxin protein synthesis inhibition reporter; 9.2% of 290,000 active; inhibition, % at 38.7 µM; in the data active = inhibition mostly above about 28%, no sharp cut-off; inactive = mostly below about 43%
CHX counter: Cycloheximide Counterscreen for Small Molecule Inhibitors of Shiga Toxin. cell reporter, cycloheximide protein synthesis inhibition counterscreen. max response, %. 12% of 300,000 active; in the data active = max response mostly above about 13%, no sharp cut-off; inactive = mostly below about 14%; note: read at 38.3 µM for the half of the compounds with a filed dose
RE007 growth inh: qHTS Assay for Inhibitors of the HIV-1 protein Vpr; S. pombe RE007 Vpr strain, BacTiter-Glo ATP luminescence, 24 h; Potency, µM (series often up to 92.2 µM), most hits filed as inhibitors; 0.21% of 360,000 active; active = well fitted falling curve with a large enough effect; inconclusive = small, poorly fitted or top-dose-only effect; inactive = no such curve, though single readings can be large or run the other way; note: nearly all actives have a fitted effect of over 50% in size
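Fission yeast strain RE007, carrying one chromosomally integrated HIV-1 vpr copy, was seeded at OD 0.01 in PMG+AL medium with 23 nL pinned compound. After 24 h at 30 °C and 99% humidity, viability was read by BacTiter-Glo luminescence.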
FBPA Giardia inh: qHTS Assay for Inhibitors of Fructose-1,6-bisphosphate Aldolase from Giardia Lamblia | Potency, µM (highest dose often 59.6 µM), hits mostly inhibitors | 0.71% of 290,000 active | A8B2U2 | purified Giardia FBPA; note: nearly all actives have a fitted effect of over 55% in size
Target sequence (A8B2U2 whole entry, looked up): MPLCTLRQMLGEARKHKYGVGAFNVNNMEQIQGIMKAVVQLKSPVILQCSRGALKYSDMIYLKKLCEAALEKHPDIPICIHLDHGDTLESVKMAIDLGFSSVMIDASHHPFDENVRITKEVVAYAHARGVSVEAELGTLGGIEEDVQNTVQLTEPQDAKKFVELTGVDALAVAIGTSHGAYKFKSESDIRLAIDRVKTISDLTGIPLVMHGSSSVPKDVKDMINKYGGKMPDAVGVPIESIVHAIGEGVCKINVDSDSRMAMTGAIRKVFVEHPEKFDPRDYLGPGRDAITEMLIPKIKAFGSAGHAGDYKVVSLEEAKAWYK
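Giardia FBPA (40 nM reagent) was preincubated 10 min at RT with compound (up to 57.5 uM final), then substrate plus GAPDH/TPI/NAD/arsenate coupling system with diaphorase/resazurin was added; resorufin fluorescence (525/598 nm) was read after 20 min.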
Each line names hits and unclear results; the compound was inactive in the other large screens. Unless noted, calls come from the whole dose curve; as a rule, active = well fitted curve in the direction sought with a large enough effect; inconclusive = small, poorly fitted or top-dose-only effect, or another doubt; inactive = no such curve, though single readings can be large; an effect the other way counts as inactive or inconclusive.

O=C(Nc1ccc(Oc2ccccc2)cc1)C1CC1	Shiga inhibitor 71
O=C(CSc1nc2ncccc2[nH]1)Nc1cc(F)ccc1F	none (no result: LmPK inh, Shiga inhibitor, CHX counter, RE007 growth inh, FBPA Giardia inh)
Cc1ccc2oc(C(=O)N3CCN(CC(=O)NC(C)C)CC3)c(C)c2c1	none (no result: Shiga inhibitor)
O=C(c1cnn(-c2ccccc2)c1)c1ccccc1O	LmPK inh inconclusive, Shiga inhibitor 75, CHX counter 70
Fc1ccc(CO/N=C/C2=C(Cl)c3ccccc3CC2)cc1	Shiga inhibitor 80, CHX counter 12
N#Cc1c(NC(=S)NC(=O)c2ccccc2)sc2c1CCN(CCc1ccccc1)C2	none (no result: TbPYK inhibitor, RE007 growth inh)
Cc1cc(Br)ccc1NCc1ccccn1	Shiga inhibitor 67, CHX counter 31, FBPA Giardia inh inconclusive
O=C(Nc1cccc(/C=C/c2nc3ccccc3c(=O)[nH]2)c1)c1ccccc1Cl	CHX counter 11
O=C(CCCCn1c(=O)c2ccccc2n(Cc2ccccc2Cl)c1=O)NCc1ccc2c(c1)OCO2	none (no result: LmPK inh, Shiga inhibitor, CHX counter, RE007 growth inh, FBPA Giardia inh)
Cc1cc(Cl)ccc1NC(=O)CCS(=O)(=O)c1cc2c(cc1C)NC(=O)CO2	none (no result: LmPK inh, Shiga inhibitor, CHX counter, RE007 growth inh, FBPA Giardia inh)
C/C(=N\NC(=S)Nc1c(C)cccc1C)c1cc2ccccc2o1	none
Cc1ccc(Cn2c(CCCNC(=O)c3ccco3)nc3ccccc32)cc1	none (no result: LmPK inh, Shiga inhibitor, CHX counter, RE007 growth inh, FBPA Giardia inh)
CC(=O)c1ccc(Nc2ccc(-c3ccccc3F)nn2)cc1	CHX counter 43
C=CCOC(=O)N[C@@H](Cc1ccccc1)/C(C(=O)OC)=C(\C)NCc1ccccc1	none (no result: LmPK inh, TbPYK inhibitor, Shiga inhibitor, CHX counter, RE007 growth inh)
COc1ccc(CC(=O)n2[nH]c(=O)ccc2=O)cc1OC	TbPYK inhibitor 7.1µM, Shiga inhibitor 41, FBPA Giardia inh inconclusive
Cc1ccc(C2/C(=C(/O)c3cnn(-c4ccccc4)c3C)C(=O)C(=O)N2CCCN2CCOCC2)o1 (centres undefined)	Shiga inhibitor 54, CHX counter 34 (no result: TbPYK inhibitor, RE007 growth inh)
COc1cccc(C2=Nn3c(nnc3-c3ccccc3C)SC2)c1	FBPA Giardia inh 10µM (no result: LmPK inh, TbPYK inhibitor, RE007 growth inh)
CN1CCN(c2ccc(NC(=O)c3cc4ccccc4o3)cc2)CC1	CHX counter 33.4
COc1ccc([C@@H]2[C@@H]3C(=O)N(C(C)(C)C)C(=O)[C@@H]3[C@]3(Cc4ccccc4)C(=O)N(c4ccc(Br)cc4)C(=O)N23)cc1	CHX counter 12
Cc1ccc(CNC(=O)CCc2nc3cccnc3n2Cc2ccccc2)cc1	none (no result: LmPK inh, Shiga inhibitor, CHX counter, RE007 growth inh, FBPA Giardia inh)
O=C(NCc1ccccn1)C1CC(c2ccccc2O)=NO1 (centres undefined)	none
O=C(NCCCl)Nc1cccnc1Cl	CHX counter 12.1
Cc1ccc2occ(CC(=O)N(Cc3ccc(Cl)cc3)C3CCS(=O)(=O)C3)c2c1 (centres undefined)	none (no result: LmPK inh, Shiga inhibitor, CHX counter, RE007 growth inh, FBPA Giardia inh)
O=C(O)/C=C/C(=O)Nc1ccc(OC(F)F)cc1	none
CCC(C)c1ccc2oc(-c3ccc(NC(=O)Cn4cnc5c(=O)n(C)c(=O)n(C)c54)cc3)nc2c1 (centres undefined)	Shiga inhibitor 154, CHX counter 58
O=C1C(Cl)=C(N2CCOCC2)C(=O)N1CCc1ccccc1	Shiga inhibitor 133.5, CHX counter 47.0
Cc1cc(Br)ccc1NC(=O)CSc1c2c(nc3ccccc13)CCC2	none (no result: LmPK inh, Shiga inhibitor, CHX counter, RE007 growth inh, FBPA Giardia inh)
Cc1cc(O)ccc1Nc1nc(-c2sc(N)nc2C)cs1	none
Cc1cc(C)c(NN=c2c(=O)c3ccccc3c2=O)c(C)c1	CHX counter 30, RE007 growth inh inconclusive
COc1cccc(N2CCN(C3CC(=O)N(c4ccc(Cl)c(Cl)c4)C3=O)CC2)c1 (centres undefined)	RE007 growth inh 35µM
CC(O)c1ccc(Oc2cnccn2)cc1 (centres undefined)	none
CC(=O)c1cccc(NC(=O)C2CCCC2)c1	none
Cc1cc(C)nc(SCC(=O)N2CCc3ccccc32)n1	none (no result: LmPK inh, Shiga inhibitor, CHX counter, FBPA Giardia inh)
O=C(Nc1ccc(Br)cc1)c1ccc(F)c(S(=O)(=O)N2CCc3ccccc32)c1	none (no result: LmPK inh, Shiga inhibitor, CHX counter, RE007 growth inh, FBPA Giardia inh)
Cn1nnnc1SCC(=O)Nc1ccc2c(c1)OCO2	Shiga inhibitor 114, CHX counter 26
Fc1ccccc1CSc1nnc(-c2cccs2)o1	Shiga inhibitor 88, CHX counter 44
C/C(=N\Nc1ccc(C(=O)O)cc1)c1ccc(S(=O)(=O)NCc2ccco2)cc1	Shiga inhibitor 77, CHX counter 45
NC(=O)C1CCN(C(=O)COCc2cc(-c3ccc4c(c3)OCO4)on2)CC1	none
O=C(c1cc(=O)c2ccccc2o1)N(Cc1ccccc1)C1CCS(=O)(=O)C1 (centres undefined)	none
O=c1oc(-c2cccs2)nc2scc(-c3cccs3)c12	CHX counter 13.6
O=C(Nc1ccc2nc(-c3ccco3)[nH]c2c1)c1cccs1	Shiga inhibitor 66, CHX counter 46
O=S(=O)(c1ccc2nc(Cl)c(Cl)nc2c1)N1CCN(S(=O)(=O)c2c(F)cccc2F)CC1	none (no result: LmPK inh, TbPYK inhibitor, RE007 growth inh, FBPA Giardia inh)
NC(=O)CSc1ncc(-c2ccccc2)[nH]1	Shiga inhibitor 79, CHX counter 14
COc1ccc(C=O)cc1	none (no result: LmPK inh, Shiga inhibitor, CHX counter, FBPA Giardia inh)
COc1ccc(C(=O)CN2Cc3ccccc3C2=N)cc1	Shiga inhibitor 88, CHX counter 30
N#C/C(=C/c1ccc(N2CCOCC2)o1)c1ccc(Cl)cc1	TbPYK inhibitor inconclusive, CHX counter 36, RE007 growth inh inconclusive, FBPA Giardia inh inconclusive
CC(NC(=O)c1cccs1)C1CCCO1 (centres undefined)	none
COC(=O)N/N=C/c1cc(C)n(-c2ccc(F)cc2)c1C	Shiga inhibitor 88, CHX counter 37
O=C(O)CSc1nc2ccccc2s1	none
CCN(CC)S(=O)(=O)c1cccc(C(=O)Nc2cc(C)on2)c1	none
Clc1ncccc1-c1nnn(-c2ccccc2Br)n1	Shiga inhibitor 72.9, CHX counter 34.0
COc1ccc(-n2c(SCC(=O)Nc3cccc(C)c3C)nc3c([nH]c4ccccc43)c2=O)cc1	none (no result: LmPK inh, Shiga inhibitor, CHX counter, RE007 growth inh, FBPA Giardia inh)
Cc1cccc(NC(=O)c2ccc(C(=O)c3ccccc3)o2)c1	Shiga inhibitor 73, CHX counter 37, RE007 growth inh inconclusive
O=c1[nH]c(O)c(/C=C2\C=Nc3ccccc32)[nH]1	CHX counter 18.1
c1ccc(CSc2nc3ncccc3[nH]2)cc1	none (no result: LmPK inh, Shiga inhibitor, CHX counter, RE007 growth inh, FBPA Giardia inh)
COc1ccc(CN(C(=O)c2ccccc2F)C2CCS(=O)(=O)C2)cc1 (centres undefined)	none (no result: LmPK inh, Shiga inhibitor, CHX counter, RE007 growth inh, FBPA Giardia inh)
COc1ccc(/C=C/C(=O)Nc2cc(=O)n(C)c(=O)n2C)cc1	CHX counter 31
